Assay results from PubChem BioAssay (Tox21).
Inconclusive results are not listed. Where a call stands in place of a potency, no number is given. Some compounds were tested as several samples or in several runs, with calls that do not always agree. The source made the active and inactive calls. Calls follow the shape of the full dose curve.

Test: p53 small molecule agonists, cell-based qHTS assay with rat liver microsomes (AID 1963578)
Settings: HCT-116 p53RE-bla, beta-lactamase ratio, 16 h; series mostly up to 66 µM
How it was run: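 Quantitative HTS of the Tox21 10K library: p53RE-bla cells, rat liver microsomes plus NADPH at 0.5 mg/mL final each, 16 h at 37 C, beta-lactamase fluorescence detection.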

SMILES	Potency
COCc1ccc(COC)cc1	inactive
CCCCNc1ccccc1	inactive
N#Cc1ccc(C2CCCc3cncn32)cc1 (configuration not stated)	inactive
O=C1CCC(=O)O1	inactive
CNCCS(=O)(=O)O	inactive
NC(=Nc1ccccc1)Nc1ccccc1	inactive
CO[C@H]1C=CO[C@@]2(C)Oc3c(C)c(O)c4c(O)c(c(/C=N/N5CCN(C)CC5)c(O)c4c3C2=O)NC(=O)/C(C)=C\C=C[C@H](C)[C@H](O)[C@@H](C)[C@@H](O)[C@@H](C)[C@H](OC(C)=O)[C@@H]1C	inactive
CCOC(=O)c1c(C)n(C)c2ccc(O)cc12	inactive
CCCCCCCCCCCCCCCCCCOCC(O)CO (configuration not stated)	inactive

Test: p53 small molecule agonists, cell-based qHTS assay with human liver microsomes: qHTS cell viability counter screen (AID 1963579); also: nearly all actives have a fitted effect of over 45% in size; also: potency is read from the fitted curve at half-maximal effect
Settings: p53RE-bla HCT-116 viability, ATP luminescence, 16 h, HLM; series mostly up to 66 µM
How it was run: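 Viability of p53RE-bla cells is measured as CellTiter-Glo luminescence following a 16 h, 37 C incubation with compound, liver microsomes from human donors and NADPH.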

SMILES	Potency
S=C(NC1CCCCC1)NC1CCCCC1	inactive
O=c1cc(-c2ccccc2)oc2ccccc12	inactive
CC(C)(N=C=O)c1cccc(C(C)(C)N=C=O)c1	inactive
Nc1cccc(N)n1	inactive
O=S(=O)(Oc1ccc(Cl)cc1Cl)c1ccccc1	inactive
C[N+](C)(C)CC(O)CCl (configuration not stated)	inactive
Cn1sccc1=O	28.9 µM (active) and inactive
NCCNCCNCCNCCN	inactive
COc1ccc(N)c(C)c1	inactive
O=C(O)c1ccc(C(=O)O)c(C(=O)O)c1	inactive
CCCCCCCCCCCC(=O)N(C)CC(=O)O	inactive
CCC(C)NC(N)=O (configuration not stated)	inactive
CC(=O)OC1CC(C)OC(C)O1 (configuration not stated)	inactive
CC(C)CC(C)O (configuration not stated)	inactive
COCc1ccc(COC)cc1	inactive
CCCCNc1ccccc1	inactive
CCCCC(CC)COC(C)=O (configuration not stated)	inactive
O=C1CCCCC1	inactive
